Calls of active or inactive are those of the source. Calls follow the shape of the dose curve; as a rule, active = well fitted curve in the direction sought with a large enough effect; inconclusive = small, poorly fitted or top-dose-only effect, or another doubt; inactive = no such curve, though single readings can be large or run the other way. Bridge positions count the residues as written; N and C are the ends. Square brackets hold non-standard residues; d marks the D form. Side chains are listed from the residue outwards. Peptide text beside a SMILES is read from it. * marks the point of attachment. Phg(4-OMe) = COc1ccc([C@H](N)C(=O)O)cc1; d(aIle) = CC[C@H](C)[C@@H](N)C(=O)O; d(aThr) = C[C@@H](O)[C@@H](N)C(=O)O; NMeF = CN[C@@H](Cc1ccccc1)C(=O)O; Isobutyryl = CC(C)C(=O)*; Hexanoyl = CCCCCC(=O)*
Target: Luciferin 4-monooxygenase (Photinus pyralis) (UniProt P08659)
Sequence (P08659 whole entry, looked up): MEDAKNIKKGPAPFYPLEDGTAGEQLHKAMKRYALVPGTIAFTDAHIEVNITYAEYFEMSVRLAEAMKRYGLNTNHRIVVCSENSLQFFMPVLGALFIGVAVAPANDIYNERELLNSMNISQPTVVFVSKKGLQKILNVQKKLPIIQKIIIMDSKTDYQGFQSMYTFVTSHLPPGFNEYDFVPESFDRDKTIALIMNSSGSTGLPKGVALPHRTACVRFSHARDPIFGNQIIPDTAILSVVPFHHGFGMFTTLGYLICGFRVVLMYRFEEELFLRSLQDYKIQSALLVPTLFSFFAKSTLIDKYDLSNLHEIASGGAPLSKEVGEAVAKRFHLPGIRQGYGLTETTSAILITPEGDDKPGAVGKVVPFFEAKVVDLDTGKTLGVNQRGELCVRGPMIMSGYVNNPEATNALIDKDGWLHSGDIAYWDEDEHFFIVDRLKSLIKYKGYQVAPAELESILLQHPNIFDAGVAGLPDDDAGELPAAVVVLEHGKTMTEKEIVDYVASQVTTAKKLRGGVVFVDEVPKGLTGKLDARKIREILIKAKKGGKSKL
Experiment: Firefly luciferase counterscreen qHTS: Assay Interference Panel against the NCATS CANVASS Library (AID 1347363); also: 0% is about no effect
Settings: purified firefly luciferase, luminescence inhibition, 5 min; series mostly up to 57.5 µM; activity change, negative = inhibition: at the top concentration
From the text: Natural products and their derivatives continue to be wellsprings of nascent therapeutic potential. However, many laboratories have limited resources for biological evaluation, leaving their previously isolated or synthesized compounds largely or completely untested. To address this issue, the Canvass library of natural products was assembled (https://tripod.nih.gov/canvass), in collaboration with academic and industry researchers, for quantitative high-throughput screening (qHTS) across a diverse set of cell-based and biochemical assays. The pure (>85% purity by liquid chromatography/mass spectrometry [LC/MS]) Canvass library of 346 natural products were submitted by 45 academic laboratories and companies around the world. We collected pure natural products to circumvent deconvolution and structure elucidation due to time and resource limitations. The library was formatted into 1536-well plates and evaluated in 50 qHTS (in an 11-pnt concentration series) bioassays with broad scope of disease-relevant mechanisms. The resulting data set from 50 different assays was then systematically analyzed to identify overall trends and specific natural products with interesting biological activities. Reported herein are the results of each individual qHTS and their corresponding assay protocol. This assay determines potential interactions with a common luminescent coupling enzyme, P. pyralis (firefly) luciferase, to identify possible false positives in future assays. The assay measures the relative levels of luminescence, to identify compounds that inhibit the activity of luciferase. National Center for Advancing Translational Sciences (NCATS), Rockville, MD National Institute of Health (NIH), Bethesda, Maryland
Luciferase Interference counterscreen protocol 1. In a 1536 well, black solid bottom, medium binding plates (Corning 7494), 3 uL of (1x) 50 mM Tris Acetate substrate solution containing 13.3 mM Mg-Acetate, 0.013 mM D-Luciferin, 0.013 mM ATP, 0.013% Tween-20, 0.067% BSA was dispensed into columns 1 to 48, rows 1 to 32 using the Bioraptr dispenser. 2. Compounds were pin transferred (~23 nL volume) via Wako Pin-tool (Wako Automation, Richmond VA) equipped with a 1536 pin head. The assay plates were treated with compounds in a concentration series with a final concentration range of 0.2 nM to 128 uM. 3. PTC124 was used as a control (25 uM, n = 32, column 2, row 1-32) at a final concentration of 142.9 nM and was pin transferred via Wako Pin-tool equipped with a 1536 pin head. 4. The assay plates were incubated in the dark for 15 minutes at room temperature. 5. One microliter of 4x detection reagent (0.04 ug/mL P. pyralis luciferase in 50 mM Tris-Acetate) was then added to the assay plates (column 2-48, rows 1-32) for a final assay volume of 4 uL. While 50 mM Tris-Acetate normalizing control was added to column 1, rows 1-32. 6. The assay plates were further incubated in the dark for 5 minutes at room temperature. 7. Luminescence signal was acquired via the ViewLux plate reader (PerkinElmer) using a clear emission filter and a 2 second exposure, 2x binning settings.

Row | Structure (SMILES) | activity change, negative = inhibition
1 | COc1ccc(-c2oc3cc(OC)cc(OC)c3c(=O)c2O)cc1 | -6.28% (inactive)
2 | COc1ccc2[nH]c3c(c2c1)CCN1C[C@H]2C[C@@H](OC(=O)c4cc(OC)c(OC)c(OC)c4)[C@H](OC)[C@@H](OC)[C@H]2C[C@H]31 | 5.31% (inactive)
3 | C[C@@]1(CCC(=O)Nc2c(O)ccc(C(=O)O)c2O)C(=O)C=C[C@]23C[C@H]4C[C@H](O[C@@]4(C)C2)C31 (stereo not given in full) | -16.9% (inactive)
4 | O=C1CC(c2ccc(O)cc2)Oc2cc(O)cc(O)c21 (stereo not given) | -21.6% (inactive)
5 | CN1C(=O)C(=O)N2C(=C[C@]3(c4c[nH]c5ccccc45)c4ccccc4N[C@H]23)C1=O | -2.7% (inactive)
6 | O=c1cc(-c2ccc(O)cc2)oc2cc(O)c([C@@H]3OC(CO)[C@H](O)[C@@H](O)[C@H]3O)c(O)c12 (stereo not given in full) | -1.88% (inactive)
7 | C/C(=C\CC[C@@H](C)[C@H]1CC[C@]2(C)C3=CCC4C(C)(C)[C@@H](O)C[C@@H](O)[C@]4(C)C3[C@H](O)C[C@@]12C)CO (stereo not given in full) | 3.28% (inactive)
8 | C=C1C[C@H]2O[C@@H]3[C@@H]4[C@H](CC[C@@](C)(O)[C@@H]42)[C@H](C)COC3(C)[C@@H](OC(=O)CCCCCCC)C[C@H]1O (stereo not given in full) | -1.91% (inactive)
9 | O=C1CC2OCC=C3CN4C5CC3C2[C@@H]2N1c1ccccc1[C@]52C[C@@H]4C1=C[C@H]2C3CC4N(CC[C@@]45c4ccccc4N(C1=O)[C@@H]25)C/C3=C/CO (stereo not given in full) | 4.24% (inactive)
10 | CC1=C2CC[C@]3(C)[C@H](CC=C4[C@@H]5CC(C)(C)CC[C@@H]5C(=O)[C@H](O)[C@]43C)[C@@]2(C)C=C(O)C1=O | 3.44% (inactive)
11 | C=C1C[C@H]2O[C@@H]3[C@@H]4[C@H](CC[C@@](C)(O)[C@@H]42)[C@H](C)COC3(C)[C@@H](OC(=O)CCCCCCC)CC1=O (stereo not given in full) | 2.81% (inactive)
12 | C=C(Cl)[C@](Cl)(CBr)CC[C@@H](Br)C(C)(C)Cl | 5.11% (inactive)
13 | CC[C@H](C)[C@H]1NC(=O)[C@@H](NC(=O)C(C)C)[C@@H](C)OC(=O)[C@H](COC(=O)CNC(C)=O)NC(=O)[C@@H]([C@@H](C)O)NC(=O)[C@H](Cc2ccccc2)N(C)C(=O)[C@H](c2ccc(OC)cc2)NC1=O (Isobutyryl-T[d(aIle)][Phg(4-OMe)][NMeF][d(aThr)]S([Gly-Ac]); ester 1-C) | -5.6% (inactive)
14 | CC(C)C[C@@H]1c2c(O)c(C=O)c(O)c(C=O)c2O[C@]2(C)C=C[C@@H](C(C)C)C[C@H]12 | -4.12% (inactive)
15 | C/C=C(/C)c1c(Cl)c(OC)c(C)c2c1Oc1c(Cl)c(O)c(Cl)c(C)c1C(=O)O2 | -9.36% (inactive)
16 | CN1CC[C@@]23c4ccccc4N[C@@H]1[C@@]21CCN(C)[C@@H]3Nc2ccccc21 | 3.98% (inactive)
17 | O[C@H]1c2ccccc2-c2c3c(cc4c2[C@@H]1NCC4)OCO3 | 4.84% (inactive)
18 | COC(=O)c1cc2cc3c(c(O)c2c(=O)o1)OC1(CC3)CC2=C(O1)C(=O)c1c(O)c(OC)cc(OC)c1C2=O (stereo not given) | -21.2% (inactive)
19 | C=C1C(=O)O[C@H]2[C@H]1CCC(C)=C1CC[C@@](C)(O)[C@@H]12 | 4.23% (inactive)
20 | C=C(C)C(=O)O[C@H]1C[C@@]2(C)OC(=CC2=O)/C(C)=C\[C@H]2OC(=O)C(=C)[C@H]12 | 0.0248% (inactive)

Row | Structure (SMILES) | activity change, negative = inhibition
21 | COC(=O)c1cccc2oc(-c3cccc4oc(-c5c(C)cccc5O)nc34)nc12 | -1.81% (inactive)
22 | COC1C(C)OC(OCC23C[C@@H]4[C@H](C)CC[C@H]4C4(C=O)CC2C=C(C(C)C)C34C(=O)O)[C@@H](O)[C@H]1O (stereo not given in full) | -9.83% (inactive)
23 | O=Cc1ccc2n1C[C@]1(C[C@H](O)[C@@H](CO)O1)OC2 | 0.428% (inactive)
24 | O=C1OC(CCO)c2cccc(O)c21 (stereo not given) | -0.79% (inactive)
25 | CN1CC[C@@]2([C@@]34CCN(C)[C@@H]3Nc3ccccc34)c3ccccc3N[C@@H]12 | 5% (inactive)
26 | C[n+]1cc2cc(C(N)=O)[nH]c3c(=N)c(Cl)c(N)c1c23 | -11% (inactive)
27 | Cc1occ2c1C(=O)c1c(cc(O)c(O)c1O)C2=O | -9.64% (inactive)
28 | CC(CCC[C@]1(C)C(=O)C=C[C@@]23C[C@]4(C)O[C@@H](C[C@@H]4[C@H]2O)C31)C(=O)O (stereo not given in full) | -2.08% (inactive)
29 | C=C[C@]1(C)CC[C@@H]([C@H](C)C(=O)/C=C/C(C)(C)O)O1 | -2.22% (inactive)
30 | CC(=O)O[C@H]1c2ccccc2-c2c3c(cc4c2[C@@H]1N(C(C)=O)CC4)OCO3 | 3.34% (inactive)
31 | C=C[C@@](C)(O)CC[C@@H]1[C@@]2(C)CCCC(C)(C)[C@@H]2CC[C@@]1(C)O | 2.39% (inactive)
32 | CC1=C[C@H]2[C@H]3C(=O)C(c4ccc(O)cc4)=C[C@@]3(c3ccc(O)cc3)[C@@H]1C(=O)[C@]2(C)O | -4.72% (inactive)
33 | CC(=O)Oc1cc2c(c(OC(C)=O)c1C1CCc3cc(Cl)c(Cl)n31)C(=O)n1c-2cc(Cl)c1Cl (stereo not given) | -18.8% (inactive)
34 | C=C1CC[C@@H](Br)C(C)(C)[C@]12CC=C(C)C(=O)C2 | 4.16% (inactive)
35 | O[C@H]1C=C2[C@H]3CN(Cc4cc5c(cc43)OCO5)[C@H]2C[C@@H]1O | -9.57% (inactive)
36 | CN1CC[C@]23c4ccccc4N[C@H]1[C@]21CCN(C)[C@H]3Nc2ccccc21 | -5.95% (inactive)
37 | CCCCCC(=O)N[C@@H](CC(C)C)C(=O)N[C@H](C=O)CCC(=O)O (Hexanoyl-Leu-Glu-aldehyde) | -6.75% (inactive)
38 | C=C1CCC2C(C)(C(=O)O)CCC(CC/C(C)=C/C(=O)NC(CCC(N)=O)C(=O)O)[C@@]2(C)C1 (stereo not given in full) | -3.49% (inactive)
39 | O=C1CCC(=O)N(O)CCCCCNC(=O)CCC(=O)N(O)CCCCCNC(=O)CCC(=O)N(O)CCCCCN1 | 1.85% (inactive)
40 | COc1cc(O)c(C(=O)[C@@H]2[C@H](CC=C(C)C)C(C)=CC[C@H]2c2ccccc2)c(O)c1 | -1.16% (inactive)

— PubChem BioAssay (NCATS)
